Measurements as given in PubChem BioAssay (Tox21).
Results filed as inconclusive are left out. Calls of active or inactive are those of the source. Unless noted, calls come from the whole dose curve; as a rule, active = well fitted curve in the direction sought with a large enough effect in the repeat runs; inconclusive = weak or mixed curves; inactive = no such curve, though single readings can be large; an effect the other way counts as inactive or inconclusive.

How the values were obtained:
[1] = qHTS assay to identify small molecule agonists of the hypoxia (HIF-1) signaling pathway - cell viability counter screen (AID 1224844; calls by dose curve; note: nearly all actives have a fitted effect of over 50% in size)
In short: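 Cytotoxicity measured by CellTiter-Glo ATP luminescence in the wells also read for beta-lactamase signal. Cells were HRE-bla ME-180 (2,000/well, 0.5% dialyzed FBS), exposed to compounds for 17 h at 37C.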

[2] = qHTS assay to identify small molecule agonists of H2AX (AID 1224845; active = well fitted activation curve with a large enough effect in the signal ratio in the repeat runs, not every such curve was filed as active; the % refers to the signal ratio)
In short: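 Phospho-H2AX Ser139 measured by HTRF (ex 320 nm; em 665 and 620 nm) after 24 hr antibody incubation. Compounds, 15 concentrations, 0.76% DMSO, were applied to CHO-K1 cells for 3hr at 37C before lysis.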

[3] = qHTS assay to identify small molecule agonists of the hypoxia (HIF-1) signaling pathway (AID 1224846; active = well fitted activation curve with a large enough effect in the signal ratio in the repeat runs, not every such curve was filed as active; the % refers to the signal ratio)
In short: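 Compounds added to ME-180 cells carrying hypoxia-response-element beta-lactamase reporter (0.5% dialyzed FBS, 5 h preplating), 17 h at 37C; agonist activity detected by CCF4-AM B/G FRET read-out.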

[4] = qHTS assay to identify small molecule agonists of H2AX - cell viability counter screen (AID 1224847; calls by dose curve; note: top concentration of the series differs between compounds; nearly all actives have a fitted effect of over 30% in size)
In short: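 Wild-type CHO-K1 cells (10% FBS medium) were plated overnight at 37C, exposed to compounds at 15 concentrations for 3 hr at 37C (0.76% DMSO final), and viability was read as CellTiter-Glo luminescence after 30 min at room temperature.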

[5] = qHTS assay to identify small molecule antagonists of the estrogen related receptor (ERR) signaling pathway from Tox21 library (AID 1224848); note: nearly all actives have a fitted effect of over 50% in size; note: potency is the fitted concentration of half-maximal effect
In short: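 Luciferase luminescence (ONE-Glo, 30 min room temperature) was the read-out. Cells of the NTP-supplied ERR line, 2,000 per well, were given 6 h at 37 C before compound addition in DMSO and 18 h exposure at 37 C.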

[6] = qHTS assay to identify small molecule agonists of the estrogen related receptor (ERR) signaling pathway from Tox21 library (AID 1224849; calls by dose curve; note: nearly all actives have a fitted effect of over 15% in size); settings: ERR reporter cell line, ONE-Glo luciferase, 18 h; at 92.4 µM (top of the series) unless noted
In short: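 Luminescent agonist read-out (One-Glo, 30-minute room-temperature incubation) following 18-hour compound treatment at 37 C of the ERR cell line, which had been plated 6 hours before dosing.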

[7] = qHTS RealTime-Glo MT Cell Viability Assay in HepG2 cells - 24 hour (AID 1224867); note: nearly all actives have a fitted effect of over 50% in size
In short: (§1)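 Viability was tracked continuously by NanoLuc luminescence from prosubstrate reduced by living HepG2 cells, at successive time points over 40 h of compound exposure. Cells with reagent were preincubated 5 h at 37 °C before compound addition.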

[8] = qHTS RealTime-Glo MT Cell Viability Assay in HEK293 cells - 32 hour (AID 1224868); note: nearly all actives have a fitted effect of over 50% in size; note: potency is the fitted concentration of half-maximal effect
In short: (§2)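 Viability tracked continuously by luminescence as live cells reduce a prosubstrate for NanoLuc; HEK293 cells preincubated 5 h, compound-treated at 37 C, and read at 0, 8, 16, 24, 32 and 40 h.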

[9] = A CellTox Green Cytotoxicity Assay to monitor cytotoxicity in HEK293 cells - 0 hour (AID 1224869); note: nearly all actives have a fitted effect of over 50% in size
In short: (§3)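 Fluorescence from a DNA-binding dye excluded by viable cells was measured repeatedly in the same HEK293 wells (600 cells/well) during continuous compound exposure at 37 C. Each assay gives one read point: 0, 8, 16, 24, 32 or 40 h.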

[10] = qHTS RealTime-Glo MT Cell Viability Assay in HepG2 cells - 40 hour (AID 1224870); note: nearly all actives have a fitted effect of over 50% in size; note: potency is the fitted concentration of half-maximal effect
In short: (§4)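 Real-time viability: cells seeded at 600 per well together with NanoLuc and cell-permeant prosubstrate, compounds added after 5 h incubation. Luminescence tracked at 0, 8, 16, 24, 32 and 40 h of exposure.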

[11] = A CellTox Green Cytotoxicity Assay to monitor cytotoxicity in HEK293 cells - 40 hour (AID 1224871); note: nearly all actives have a fitted effect of over 45% in size
In short: as §3

[12] = qHTS RealTime-Glo MT Cell Viability Assay in HepG2 cells - 8 hour (AID 1224873); note: nearly all actives have a fitted effect of over 55% in size
In short: as §4

[13] = qHTS RealTime-Glo MT Cell Viability Assay in HEK293 cells - 40 hour (AID 1224874); settings: RealTime-Glo luminescence; max response: hits give low values; note: nearly all actives have a fitted effect of over 50% in size; note: potency is the fitted concentration of half-maximal effect
In short: (§5)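 Luminescence, which tracks viable cell number through reduction of the prosubstrate to a NanoLuc substrate, was read over continuous 37 C culture. Cells (600/well) were premixed with reagent and rested 5 h before 23 nL of compound in DMSO was pinned.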

[14] = A CellTox Green Cytotoxicity Assay to monitor cytotoxicity in HEK293 cells - 24 hour (AID 1224875); note: nearly all actives have a fitted effect of over 45% in size
In short: as §3

[15] = A CellTox Green Cytotoxicity Assay to monitor cytotoxicity in HepG2 cells - 16 hour (AID 1224876); note: nearly all actives have a fitted effect of over 45% in size
In short: (§6)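 Real-time cytotoxicity: fluorescence of a cell-impermeant cyanine dye binding DNA of dead HepG2 cells, measured repeatedly (0–40 h) during compound exposure at 37 C. Cells seeded 600/well with reagent, dosed after 5 h.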

[16] = qHTS RealTime-Glo MT Cell Viability Assay in HepG2 cells - 32 hour (AID 1224877); note: nearly all actives have a fitted effect of over 55% in size
In short: as §1

[17] = qHTS RealTime-Glo MT Cell Viability Assay in HEK293 cells - 0 hour (AID 1224880); note: top concentration of the series differs between compounds; nearly all actives have a fitted effect of over 45% in size
In short: as §5

[18] = qHTS RealTime-Glo MT Cell Viability Assay in HEK293 cells - 16 hour (AID 1224872)
In short: as §2

[19] = A CellTox Green Cytotoxicity Assay to monitor cytotoxicity in HepG2 cells - 24 hour (AID 1224878); note: nearly all actives have a fitted effect of over 45% in size; note: potency is the fitted concentration of half-maximal effect
In short: as §6

[20] = A CellTox Green Cytotoxicity Assay to monitor cytotoxicity in HepG2 cells - 40 hour (AID 1224879); note: nearly all actives have a fitted effect of over 40% in size; note: potency is the fitted concentration of half-maximal effect
In short: as §6
% is set by controls: 0 for no effect and ±100 for the full control effect.

CC[C@H]1CC[C@H](NCc2cc3c(cc2OC)[C@H]2C[C@H]2C(=O)N3C)[C@H](c2ccccc2)N1
inactive: Potency [1] | Potency [2] | outcome [3] | Potency [4] | activity change, positive = activation [6] -40.9% | Potency [7] | Potency [9] | Potency [10] | Potency [11] | outcome [12] | Potency [14] | Potency [15] | Potency [16] | outcome [17]
active: Potency [5] 27.3 µM | Potency [8] 19.5 µM | Potency [13] 21.9 µM

COC(=O)c1ccc(OC)cc1
inactive: Potency [1] | Potency [2] | outcome [3] | Potency [4] | Potency [5] | activity change, positive = activation [6] 5.85% | Potency [7] | Potency [8] | Potency [9] | Potency [10] | Potency [11] | Potency [18] | outcome [12] | max response [13] 0.622% | Potency [14] | Potency [15] | Potency [19] | Potency [20] | outcome [17]

CC(C)C[C@H](NC(=O)OCC1c2ccccc2-c2ccccc21)C(=O)O
inactive: Potency [1] | Potency [2] | outcome [3] | Potency [4] | Potency [5] | Potency [7] | Potency [8] | Potency [9] | Potency [10] | Potency [11] | Potency [18] | outcome [12] | max response [13] -12.9% | Potency [14] | Potency [15] | Potency [16] | Potency [19] | Potency [20] | outcome [17]
active: activity change, positive = activation [6] 147%

O=C(O)[C@@H](O)[C@H](O)[C@H](O)[C@@H](O)C(=O)O
inactive: Potency [1] | Potency [2] | outcome [3] | Potency [4] | Potency [5] | activity change, positive = activation [6] 4.4% [at 42.5 µM] | Potency [8] | Potency [9] | Potency [10] | Potency [11] | Potency [18] | outcome [12] | max response [13] 0.215% | Potency [14] | Potency [15] | Potency [16] | Potency [19] | Potency [20] | outcome [17]

C1CSCCS1
inactive: Potency [1] | Potency [2] | outcome [3] | Potency [4] | Potency [5] | activity change, positive = activation [6] 3.63% | Potency [7] | Potency [8] | Potency [9] | Potency [10] | Potency [11] | Potency [18] | outcome [12] | max response [13] -4.02% | Potency [14] | Potency [15] | Potency [16] | Potency [19] | Potency [20] | outcome [17]

FC(F)(F)C(F)(F)C(F)(F)C(F)(F)C(F)(F)C(F)(F)C(F)(F)C(F)(F)Br
inactive: Potency [1] | Potency [2] | outcome [3] | Potency [4] | Potency [5] | activity change, positive = activation [6] 6.1% [at 42.5 µM] | Potency [8] | Potency [9] | Potency [10] | Potency [11] | Potency [18] | outcome [12] | max response [13] -0.235% | Potency [14] | Potency [15] | Potency [16] | Potency [19] | Potency [20] | outcome [17]

Cn1cnc2c(F)c(Nc3ccc(Br)cc3Cl)c(C(=O)NOCCO)cc21
active: Potency [10] 674 nM | Potency [19] 30.1 nM | Potency [20] 37.9 nM
inactive: Potency [1] | Potency [2] | outcome [3] | Potency [4] | Potency [5] | activity change, positive = activation [6] -7.67% [at 42.5 µM] | Potency [8] | Potency [9] | Potency [11] | Potency [18] | outcome [12] | Potency [14]
